From PubChem BioAssay (Tox21)
Results filed as inconclusive are left out. Values without a mark were called inactive. Active and inactive are the calls of the source. Calls follow the shape of the dose curve; as a rule, active = well fitted cell-killing curve with a large enough effect in the repeat runs; inconclusive = weak or mixed curves, or effect the other way; inactive = flat fitted curve, though single readings scatter.

Assay: qHTS RealTime-Glo MT Cell Viability Assay in HEK293 cells - 0 hour (AID 1224880); also: top concentration of the series differs between compounds; nearly all actives have a fitted effect of over 45% in size
Details: RealTime-Glo luminescence; series mostly up to 76.8 µM; activity change, negative = cytotoxicity: at the top concentration
From the text: U.S. Tox21 Program National Center for Advancing Translational Sciences [NCATS] NIH Chemical Genomics Center [NCGC] U.S. Environmental Protection Agency [EPA] National Institutes of Environmental Health Sciences [NIEHS] National Toxicology Program [NTP] U.S. Food and Drug Administration [FDA] Tox21 Assay Overview: Measure of cell viability is critical in the cell-base assay. Analysis of cell viability is necessary for the characterization of cell responses to cytotoxic drugs and environmental stress. A RealTime-Glo MT Cell Viability Assay to monitor cell viability in real time of continues cell culture during 40 hours of compound treatment was used to screen Tox21 10K library compounds in Hek293 cells. The RealTime-Glo MT Cell Viability Assay is a nonlytic, homogeneous, bioluminescent method to measure cell viability in real time using a simple, plate-based method. The assay involves adding NanoLuc luciferase and a cell-permeant prosubstrate to cells in culture. Viable cells reduce the proprietary prosubstrate to generate a substrate for NanoLuc luciferase. This substrate diffuses from cells into the surrounding culture medium, where it is rapidly used by the NanoLuc Enzyme to produce a luminescent signal. The signal correlates with the number of viable cells, making the assay well suited for cytotoxicity studies.
Tox21 Assay Protocol Summary: The mixture of Hek293 cell suspension and reagents were dispensed at 600cells/6 ul/well in 1536-well tissue culture treated black solid bottom plates using a Multidrop dispenser. After the assay plates were incubated at a 37 C/5% CO2 incubator for 5 hours, 23 nL of compounds dissolved in DMSO, positive and negative controls was transferred to the assay plate by a pintool work station. The plates were incubated at 37 C for 40 hours. The luminescence intensity were measured at 0h, 8h, 16h, 24h, 32h and 40h time points using ViewLux plate reader during compound treatment.
% is scaled to controls: 0 for no effect and ±100 for the full control effect.

SMILES | activity change, negative = cytotoxicity | Potency
Nc1ccc2cc(S(=O)(=O)O)cc(O)c2c1N=Nc1ccccc1C(F)(F)F | -21.1% | 
O=c1cc(-c2ccc(O)cc2)oc2cc(O)cc(O)c12 | -19% | 
O=Cc1cc(O)ccc1Br | 0.407% | 
CCCC(C)c1ccccc1O (stereo not given) | -2.27% | 
CN(C/C=C/C#CC(C)(C)C)Cc1cccc2ccccc12 | -3.94% [at 35.3 µM] | 
CCN(CCC#N)c1ccc(N=Nc2c(Cl)cc([N+](=O)[O-])cc2Cl)cc1 | -6.32% | 
OCc1c[nH]c2ccccc12 | 6.2% | 
CSc1ccc(/C=C2/C(C)=C(CC(=O)O)c3cc(F)ccc32)cc1 | -8.52% [at 35.3 µM] | 
O=c1[nH]sc2cc(Cl)ccc12 | -0.538% [at 35.3 µM] | 
CCCCCCCCCCCCCCCCCC[N+](C)(C)C | 7.52% | 
CCC(C)(C)C1CCCCC1OC(C)=O (stereo not given) | 10% | 
CCCCCCCCOC(=O)c1ccc(O)cc1 |  | inactive
CCC1OCC(COc2ccc(Oc3ccccc3)cc2)O1 (stereo not given) | -1.83% | 
CN(C)[C@@H]1C(=O)C(C(N)=O)=C(O)[C@@]2(O)C(=O)C3=C(O)c4c(O)cccc4C[C@H]3C[C@@H]12 | -1.72% [at 35.3 µM] | 
Nc1c2ccccc2nc2ccccc12 |  | inactive
CC(=O)SC[C@@H](Cc1ccccc1)C(=O)NCC(=O)OCc1ccccc1 | -1.29% [at 35.3 µM] | 
O=C(c1ccc(F)cc1)C1CCN(CCn2c(=O)[nH]c3ccccc3c2=O)CC1 | -11.2% [at 35.3 µM] | 
Cc1cccc(CN2CCN(C(c3ccccc3)c3ccc(Cl)cc3)CC2)c1 (stereo not given) | 8.08% [at 35.3 µM] | 
O=c1[nH]cnc2nc[nH]c12 | -3.76% [at 35.3 µM] | 
Cc1ccc(O)c2ncccc12 | 0.713% [at 35.3 µM] | 

SMILES | activity change, negative = cytotoxicity | Potency
CN(C)C(=O)C1(N2CCCCC2)CCN(CC[C@@]2(c3ccc(Cl)c(Cl)c3)CN(C(=O)c3ccccc3)CCO2)CC1 | -0.781% | 
O=[N+]([O-])c1ccccc1Nc1ccccc1 | -6.74% | 
O=C1CCCc2c1cc1ccc3cccc4ccc2c1c34 | 0.374% | 
COc1c(C)c2c(c(O)c1C/C=C(\C)CCC(=O)O)C(=O)OC2 | -2.61% [at 35.3 µM] | 
CC(C)(C)CC(C)(C)c1ccc(O)c(Cc2ccc(Cl)cc2Cl)c1 | -5.04% [at 35.3 µM] | 
CN(C)[C@@H]1C(=O)C(C(N)=O)=C(O)[C@@]2(O)C(=O)C3=C(O)c4c(O)ccc(Cl)c4[C@@H](O)[C@H]3C[C@@H]12 | -10% [at 35.3 µM] | 
Oc1cccc(-c2c3nc(c(-c4cccc(O)c4)c4ccc([nH]4)c(-c4cccc(O)c4)c4nc(c(-c5cccc(O)c5)c5ccc2[nH]5)CC4)C=C3)c1 | -5.79% [at 35.3 µM] | 
CC(C)(C)NC(=O)[C@@H]1C[C@@H]2CCCC[C@@H]2CN1C[C@@H](O)[C@H](Cc1ccccc1)NC(=O)[C@H](CC(N)=O)NC(=O)c1ccc2ccccc2n1 | -0.0585% | 
CCOC(=O)O[C@H](C)OC(=O)c1ccc2c(c1)cc(C(=O)NC1CCN(C(C)C)CC1)n2Cc1cc(-c2ccc(Cl)s2)on1 | -0.981% | 
CCCCN(CCCC)C(=O)N(CCCC)CCCC | 15% | 
CCCCCCCC(=O)[O-].CCCCCCCC(=O)[O-].[Zn+2] | 7.75% [at 35.3 µM] | 
O=C1C=CC(=O)N1 | -3.48% | 
CCCC(c1cc(C(C)(C)C)c(O)cc1C)c1cc(C(C)(C)C)c(O)cc1C | 3.35% | 
Oc1ccc(Cl)cc1Sc1cc(Cl)ccc1O |  | inactive
C=CC(=O)OCCn1c(=O)n(CCOC(=O)C=C)c(=O)n(CCOC(=O)C=C)c1=O | 8.76% | 
CCCCCCCCCCC=O | 6.33% | 
NNc1nc(-c2ccc([N+](=O)[O-])cc2)cs1 | -6.51% | 
On1ccccc1=S | 13.1% | 
CCCN(CCC)C(=O)C(CCC(=O)OCCCN1CCN(CCOC(=O)Cc2c(C)n(C(=O)c3ccc(Cl)cc3)c3ccc(OC)cc23)CC1)NC(=O)c1ccccc1 (stereo not given) | -2.97% [at 35.3 µM] | 
NC(=NCCCCCCN=C(N)/N=C(\N)Nc1ccc(Cl)cc1)/N=C(\N)Nc1ccc(Cl)cc1 |  | inactive
